Pf Dd2 growth = blocks in vitro growth of P. falciparum Dd2 | P. falciparum Dd2 growth, SYBR Green, 72 h | Potency, µM (highest dose often 28.9 µM), for the others: at the highest dose activity, negative = inhibition, usual class: inhibitors | hit rate 4.3% among 120,000 | AID 1347417; active = well fitted inhibition curve with a large enough effect;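 note: plate controls were DMSO vehicle for no effect and reference drug for full effect; nearly all actives have a fitted effect of over 65% in size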
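Infected erythrocytes (Dd2, 0.3% parasitemia, 2.5% hematocrit final) are added to compound in RPMI-1640/Albumax II medium, grown 72 h at 37C in low oxygen, then lysed with saponin/Triton-X containing SYBR Green and read by fluorescence.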
* hit, by the source's call; [ ] = dose if it differs, or a comment. The sample as a whole holds a higher share of hits than the screen did. Potency is the fitted concentration of half-maximal effect.

What do the screens show for `COc1ccc(F)c(C(=O)N2CCC3(CC2)[C@H](O)C[C@@H]3O)c1F`?
Pf Dd2 growth: -1%

How did Cc1cc(CNC(=O)[C@@H]2CCC[C@@H](NC(=O)C3CCCC3)CN(C)C(=O)C2)no1 do in these assays?
Pf Dd2 growth: -14%[44.1 µM]

Results for Cc1cccc(C(=O)NCc2nnc3cc(-c4nc(C)no4)ccn23)c1 ?
Pf Dd2 growth: inactive

How did CCn1ccc(C(=O)NCC2Cn3cccc3C(=O)N2CC(C)C)n1 (centres undefined) do in these assays?
Pf Dd2 growth: -19%

Results for COc1ccc2c(c1)c(=O)c(C(=O)c1ccc(Cl)cc1)cn2CC(=O)Nc1ccc2c(c1)OCCO2 ?
Pf Dd2 growth: 11µM*

Results for O=c1cc(N2CCOCC2)oc2c(-c3ccc(F)c(Cl)c3)nccc12 ?
Pf Dd2 growth: -9%[44.1 µM]

What do the screens show for `COc1ccc(-c2cnc([C@@H]3COCCN3Cc3ccncc3)[nH]2)cc1`?
Pf Dd2 growth: inactive

How did CN(Cc1nccs1)C(=O)CC(c1ccccc1)c1cccc(Cl)c1 (centres undefined) do in these assays?
Pf Dd2 growth: -26%

Results for COc1ccc(C(=O)N2CCCCCCNC(=O)CC2)c(OC)n1 ?
Pf Dd2 growth: 4%

Results for COCCn1ncc(N2CCCC(CC(=O)NCc3cccs3)C2)cc1=O (centres undefined) ?
Pf Dd2 growth: 15%

Results for COCCCNc1nc(NCc2cccc(Cl)c2)c2cnn(C)c2n1 ?
Pf Dd2 growth: -9%

What do the screens show for `COCC[C@]1(O)CCN(C(=O)c2ccc(C#N)nc2)C[C@H]1C`?
Pf Dd2 growth: -2%

What do the screens show for `O=C(OCc1ccccc1)N1CCOCC12CCN(Cc1ccc3[nH]ccc3c1)CC2`?
Pf Dd2 growth: 7.1µM*

What do the screens show for `COCCNC(=O)c1ccc2c(c1)N(C)C(CC(=O)N1CCNC(=O)C1)CO2` (centres undefined)?
Pf Dd2 growth: -19%

How did CN(Cc1ccccc1)C(=O)CCc1nc(C2CCCN2C(=O)C2CCC2)no1 (centres undefined) do in these assays?
Pf Dd2 growth: -6%

How did CC(C)Oc1ccc(CN2CCC(CO)(CN3CCCC3)CC2)cc1Cl do in these assays?
Pf Dd2 growth: 13µM*

What do the screens show for `COc1ccc(OCCn2c(C(C)Oc3ccccc3)nc3ccccc32)cc1` (centres undefined)?
Pf Dd2 growth: -28%

What do the screens show for `COc1ccccc1CN1CC[C@H]2COC(=O)N2c2cc(C)ccc2C1`?
Pf Dd2 growth: -21%[44.1 µM]

Results for COc1ccc(-c2noc(-c3cccn3CC(=O)Nc3ccc(F)c(F)c3)n2)cc1F ?
Pf Dd2 growth: 2.8µM*

Results for COc1ccc(CCNc2nc(SCc3ccccc3Cl)nc3ccccc23)cc1OC ?
Pf Dd2 growth: 3.5µM*

How did O=C(NCc1ccc(F)cc1)c1nc(-c2ccc(Cl)cc2)c2ccccn12 do in these assays?
Pf Dd2 growth: 10µM*

Results for Cc1ccc(NC(=O)c2c(NC(=O)C(F)(F)F)sc3c2CCCCC3)cc1 ?
Pf Dd2 growth: 4µM*

What do the screens show for `CC(C)(C)NC(=O)CN1C(=O)NC2(CCCCC2)C1=O`?
Pf Dd2 growth: 36%

What do the screens show for `O=C(NCCc1ccccc1)c1ccc2c(c1)OCCN(c1ccccc1)C2`?
Pf Dd2 growth: 10µM*

Results for COCC1CCN(Cc2cc3cc4c(cc3nc2-c2ccc(Cl)cc2)OCO4)C1 (centres undefined) ?
Pf Dd2 growth: inactive

How did COC(=O)CNC(=O)c1nc(-c2ccc(Cl)cc2)c2ccccn12 do in these assays?
Pf Dd2 growth: -5%[44.1 µM]

How did Cc1ccsc1CN(Cc1ccc(CN(C)S(C)(=O)=O)o1)CC(C)C do in these assays?
Pf Dd2 growth: 8.9µM*

How did CC(=O)NC1(C)CCCN(Cc2cccc(Nc3ccncc3)c2)C1 (centres undefined) do in these assays?
Pf Dd2 growth: -23%[44.1 µM]

What do the screens show for `CN(Cc1cccnc1)c1nc2c(c(=O)[nH]1)CCN(Cc1ccc3cc[nH]c3c1)CC2`?
Pf Dd2 growth: inactive[5.79 µM]

How did COc1ccc(Nc2oc(-c3ccc(COc4ccccc4C)o3)nc2C#N)cc1 do in these assays?
Pf Dd2 growth: 11µM*

What do the screens show for `CC(=O)Nc1ccc([C@@H](O)[C@H]2COCC(=O)N2CCCc2ccccc2)cc1`?
Pf Dd2 growth: inactive

How did COc1ccc(NC(=O)NCc2c(-n3cccc3)sc3c2CCCC3)c(OC)c1 do in these assays?
Pf Dd2 growth: 9%

Results for CCOC(=O)c1nc(Nc2ccccc2OC)c2ccccc2n1 ?
Pf Dd2 growth: 39%

How did CCOc1cc(=O)n2c(c1C(=O)Nc1cccc(C)c1C)CCCC2 do in these assays?
Pf Dd2 growth: -8%

How did N#Cc1ccc(C(=O)NCc2ccc3c(c2)CCN3C(=O)c2ccc(F)cc2)cc1 do in these assays?
Pf Dd2 growth: 5µM*

What do the screens show for `COCCCNC(=O)C1COC2(CCCCC2)N1C(=O)c1c(OC)cccc1OC` (centres undefined)?
Pf Dd2 growth: 6.3µM*

What do the screens show for `O=C1CCCN1CCC1CCN(Cc2cccc(OCC(O)CN3CCOCC3)c2)CC1` (centres undefined)?
Pf Dd2 growth: -3%

What do the screens show for `CN1C[C@H](O)C[C@H]1c1nnc2n1CCN(S(=O)(=O)c1ccc(F)cc1)CC2`?
Pf Dd2 growth: 5%

How did CNC(=O)[C@@H]1CN(C(=O)c2ccccc2C(F)(F)F)C[C@H]1CO do in these assays?
Pf Dd2 growth: 9%

Results for Cc1c(C(=O)N2CCC3(CC2)Nc2ccccc2NC3=O)cnc2ccnn12 ?
Pf Dd2 growth: -22%

What do the screens show for `COc1cccc(C(=O)NCC2(COc3ccccc3)C[C@@H](O)[C@@H](O)C2)c1` (some centres undefined)?
Pf Dd2 growth: inactive

What do the screens show for `COc1ccc(Nc2nnc(-n3nc(C)cc3C)c3ccccc23)cc1`?
Pf Dd2 growth: -14%

How did N#Cc1cccc(C(=O)N2CCC3(CC2)NC(=O)N(Cc2ccccc2Cl)C3=O)c1 do in these assays?
Pf Dd2 growth: inactive

How did CN(CC1CCOCC1)C(=O)NCc1cccc(F)c1 do in these assays?
Pf Dd2 growth: 7%

How did CN(C)[C@@H]1CN(Cc2cccc(C#N)c2)CC[C@@H]1CNC(=O)C1CC1 do in these assays?
Pf Dd2 growth: inactive

How did CN1[C@@H](CCC(=O)N2CCOCC2)CNC(=O)[C@@H]2[C@H]1CCN2Cc1ncc[nH]1 do in these assays?
Pf Dd2 growth: 20%[44.1 µM]

What do the screens show for `CC(C)C[C@@H]1N[C@H](C(=O)NCCN(C)C)Cc2cn(Cc3ccncc3)c3cccc1c23`?
Pf Dd2 growth: 13µM*

How did Cc1cccc(-c2nc3cnccn3c2NCCC(=O)N2CCCCC2)c1 do in these assays?
Pf Dd2 growth: inactive

How did Cc1cccc(OCC2(CNC(=O)c3cnccn3)C[C@@H](O)[C@@H](O)C2)n1 (some centres undefined) do in these assays?
Pf Dd2 growth: -20%[44.1 µM]

How did COc1ccc(CNC(=O)Cn2c(-c3ccccc3)nc(C)c(CCO)c2=O)cc1 do in these assays?
Pf Dd2 growth: -17%

What do the screens show for `CC(C)NC(=O)NCc1nnc2n1C(C(=O)N1CCN(c3ncccn3)CC1)CC2` (centres undefined)?
Pf Dd2 growth: 13%

Compound activity deposited in PubChem BioAssay by National Center for Advancing Translational Sciences (NCATS).
